# Reference: PubChem BioAssay (Tox21)
# Several values for one entry are separate records, joined by “and”; a condition that tells them apart may be missing. Identical values can stand only once. Records with an inconclusive call do not appear. Entries that show only a call come without a potency. A structure can be active in one record and inactive in another. Activity calls are given as the source filed them. Unless noted, the call rests on the fitted dose curve; in most records, active means well fitted curve in the direction sought with a large enough effect in the repeat runs; inconclusive means weak or mixed curves; inactive means no such curve, though single readings can be large; an effect the other way counts as inactive or inconclusive.
# Key:
# [1] = qHTS assay for small molecule agonists of the p53 signaling pathway (AID 651631; calls by dose curve; further: nearly all actives have a fitted effect of over 15% in size; further: potency means the concentration at half of the fitted maximal effect)
# Procedure, shortened: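 Testing took place in human colorectal HCT-116 cells with stable p53RE-driven beta-lactamase. After 16 h of compound exposure at 37 °C, a FRET substrate was added and fluorescence recorded 2 h later.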
# [2] = qHTS assay for small molecules that induce genotoxicity in human embryonic kidney cells expressing luciferase-tagged ATAD5 (AID 651632); further: nearly all actives have a fitted effect of over 15% in size
# Procedure, shortened: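 Luminescence read-out: after 16 hr compound exposure at 37C, ATAD5-luciferase HEK293T cells received Amplite, 30 min RT, then CCD imaging. A rise in signal marks genotoxic stress.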
# [3] = qHTS assay for small molecule agonists of the p53 signaling pathway - cell viability (AID 651633; calls by dose curve; further: nearly all actives have a fitted effect of over 30% in size; further: potency means the concentration at half of the fitted maximal effect)
# Procedure, shortened: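 p53RE-bla cells, seeded at 4,000 per well and rested 5 h at 37 C/5% CO2, received compounds in DMSO for 16 h at 37 C. CellTiter-Glo was then added, and luminescence was read after 30 min at room temperature to gauge cytotoxicity.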
# [4] = qHTS assay for small molecules that induce genotoxicity in human embryonic kidney cells expressing luciferase-tagged ATAD5 - cell viability (AID 651634; calls by dose curve; further: nearly all actives have a fitted effect of over 25% in size; further: potency means the concentration at half of the fitted maximal effect)
# Procedure, shortened: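 HEK293T ATAD5-luc cells, 2,000/well; compound 15.5 hr, 37C/5% CO2; CellTiter-Fluor 30 min, 37C; fluorescence read.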
# [5] = qHTS assay to test for compound auto fluorescence at 590 nm (red) in HepG2 cells (AID 720674)
# Procedure, shortened: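 Compound auto-fluorescence is scored relative to Rose Bengal sodium, measured at 540/590 nm in live HepG2 cultures after 1 hr compound contact (37 C, 5% CO2).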
# [6] = qHTS assay to test for compound auto fluorescence at 535 nm (green) in HepG2 cells (AID 720675)
# [7] = qHTS assay to test for compound auto fluorescence at 460 nm (blue) in HEK293 cells (AID 720678)
# Procedure, shortened: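 Cells were seeded and left to adhere for 4-5 hr at 37C. Compounds were then pin-transferred. After an overnight incubation at 37C under 5% CO2, intrinsic fluorescence at 405/460 nm was measured and referenced to triamterene.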
# [8] = qHTS assay to test for compound auto fluorescence at 590 nm (red) in HEK293 cells (AID 720679)
# Procedure, shortened: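 Each well held 2,000 HEK293 cells in medium containing 10% dialyzed FBS. Following 4-5 hr attachment at 37C, 23 nL test compound or DMSO was added; plates sat overnight, and red fluorescence (540/590nm) was recorded.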
# [9] = qHTS assay to test for compound auto fluorescence at 535 nm (green) in HEK293 cells (AID 720680)
# [10] = qHTS assay to test for compound auto fluorescence at 460 nm (blue) in HEK293 cell free culture (AID 720681)
# Procedure, shortened: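 Test compounds were pinned into cell-free culture medium (DMEM with 10% FBS) and fluorescence was read directly at Ex/Em 405/460 nm. Signals were expressed as fluorescence equivalents of triamterene, with DMSO vehicle as control.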
# [11] = qHTS assay to test for compound auto fluorescence at 535 nm (green) in HEK293 cell free culture (AID 720682)
# Procedure, shortened: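 DMEM + 10% FBS, cell-free; cpd or DMSO pinned in; Ex485/Em535 read; output as fluorescein-equivalent signal.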
# [12] = qHTS assay to test for compound auto fluorescence at 590 nm (red) in HEK293 cell free culture (AID 720683)
# Procedure, shortened: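 Tox21 10K library compounds were pinned into cell-free DMEM with 10% FBS and fluorescence was read at excitation 540 nm. Activity is expressed as Rose Bengal sodium equivalency.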
# [13] = qHTS assay to test for compound auto fluorescence at 590 nm (red) in HepG2 cell free culture (AID 720684)
# Procedure, shortened: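 Ex 540 / Em 590 nm read of compound in cell-free MEM (10% FBS). Rose Bengal sodium reference.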
# [14] = qHTS assay to test for compound auto fluorescence at 460 nm (blue) in HepG2 cell free culture (AID 720685)
# Procedure, shortened: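 Cell-free plates of MEM plus 10% FBS received 23 nL compound or DMSO vehicle; blue-channel (405/460 nm) intensity scored against triamterene as reference fluorophore.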
# [15] = qHTS assay to test for compound auto fluorescence at 535 nm (green) in HepG2 cell free culture (AID 720686)
# [16] = qHTS assay to test for compound auto fluorescence at 460 nm (blue) in HepG2 cells (AID 720687)
# Procedure, shortened: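 Cells (2,000/well in MEM with 10% FBS) attached overnight at 37 C, then were exposed to compound or DMSO for 1 hr at 37 C, 5% CO2. Fluorescence read at Ex/Em 405/460 nm, expressed as triamterene-equivalent signal.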
# [17] = target: Glucocorticoid receptor (Homo sapiens) (UniProt P04150); assay: qHTS assay to identify small molecule agonists of the glucocorticoid receptor (GR) signaling pathway (AID 720691; active means well fitted activation curve with a large enough effect in the signal ratio in the repeat runs, not every such curve was filed as active; the % refers to the signal ratio)
# Procedure, shortened: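 HeLa GR-bla reporter line; cells pre-incubated 4 h, compound in DMSO 18 h at 37 C; LiveBLAzer B/G FRET substrate 2 h RT; fluorescence intensity read-out.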
# [18] = qHTS assay for small molecule disruptors of the mitochondrial membrane potential - cell viability (AID 720634; calls by dose curve; further: nearly all actives have a fitted effect of over 20% in size; further: potency means the concentration at half of the fitted maximal effect)
# Procedure, shortened: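 Luminescence from CellTiter-Glo (ATP content) gave viability in HepG2 cells, read in the same wells as the MMP dye assay after 1 hr compound exposure at 37 C.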
# [19] = target: Glucocorticoid receptor (Homo sapiens) (UniProt P04150); assay: qHTS assay to identify small molecule antagonists of the glucocorticoid receptor (GR) signaling pathway (AID 720692; active means well fitted inhibition curve with a large enough effect in the signal ratio in the repeat runs, not every such curve was filed as active; the % refers to the signal ratio; further: potency means the concentration at half of the fitted maximal effect)
# Procedure, shortened: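 Read-out: beta-lactamase FRET substrate fluorescence, 2 h at room temperature, in HeLa cells stably carrying a GRE-driven bla reporter. Compounds were co-incubated with 5 nM dexamethasone agonist (final) for 18 h at 37 C.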
# [20] = qHTS assay for small molecule disruptors of the mitochondrial membrane potential (AID 720635); further: potency means the concentration at half of the fitted maximal effect
# Procedure, shortened: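 HepG2 cells (2,000/well) attached overnight at 37C, then took compound for 1 hr at 37C, 5% CO2. Mito-MPS dye was added for 30 min; fluorescence was read at 490/535 nm (monomers) and 540/590 nm (aggregates).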
# Chain of Glucocorticoid receptor (Homo sapiens) (P04150 whole entry, looked up): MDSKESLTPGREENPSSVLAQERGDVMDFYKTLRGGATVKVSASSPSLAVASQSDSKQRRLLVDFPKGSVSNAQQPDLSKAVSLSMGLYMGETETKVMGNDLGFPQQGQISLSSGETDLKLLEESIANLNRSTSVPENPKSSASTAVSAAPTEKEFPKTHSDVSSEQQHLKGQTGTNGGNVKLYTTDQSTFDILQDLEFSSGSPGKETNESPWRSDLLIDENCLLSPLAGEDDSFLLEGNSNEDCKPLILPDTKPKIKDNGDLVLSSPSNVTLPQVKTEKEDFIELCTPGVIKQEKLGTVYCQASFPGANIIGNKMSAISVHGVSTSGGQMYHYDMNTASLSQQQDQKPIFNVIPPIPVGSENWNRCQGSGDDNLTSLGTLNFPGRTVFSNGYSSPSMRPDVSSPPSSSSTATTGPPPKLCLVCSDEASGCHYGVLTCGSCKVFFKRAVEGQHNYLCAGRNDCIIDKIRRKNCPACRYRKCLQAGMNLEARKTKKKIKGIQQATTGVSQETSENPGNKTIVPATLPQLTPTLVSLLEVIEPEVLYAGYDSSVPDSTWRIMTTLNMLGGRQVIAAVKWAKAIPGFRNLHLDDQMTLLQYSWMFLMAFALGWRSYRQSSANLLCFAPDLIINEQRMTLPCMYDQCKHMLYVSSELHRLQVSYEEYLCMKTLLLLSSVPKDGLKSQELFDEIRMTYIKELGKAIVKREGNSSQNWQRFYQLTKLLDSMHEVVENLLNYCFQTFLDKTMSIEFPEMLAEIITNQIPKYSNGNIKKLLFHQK
SMILES,Potency [1],Potency [2],Potency [3],Potency [4],outcome [5],outcome [6],outcome [7],outcome [8],outcome [9],outcome [10],outcome [11],outcome [12],outcome [13],outcome [14],outcome [15],outcome [16],Potency [17],Potency [18],Potency [19],Potency [20]
CCOC(=O)c1cn2nc(OP(=S)(OCC)OCC)cc2nc1C,inactive,inactive,inactive,inactive,inactive,inactive,inactive,inactive,inactive,inactive,inactive,inactive,inactive,inactive,inactive,inactive,inactive,,,
C[C@@H]1C[C@@H]([C@H](O)CC2CC(=O)NC(=O)C2)C(=O)[C@@H](C)C1,11.9 µM (active) and inactive,,inactive,1.33 µM (active) and 271 nM (active),inactive,inactive,inactive,inactive,inactive,inactive,inactive,inactive,inactive,inactive,inactive,inactive,,inactive,,
C=CCOCC1CO1 (stereo not given),inactive,inactive,inactive,inactive,inactive,inactive,inactive,inactive,inactive,inactive,inactive,inactive,,inactive,inactive,inactive,inactive,,,
COC(=O)C1(O)c2ccccc2-c2ccccc21,inactive,inactive,inactive,inactive,inactive,inactive,inactive,inactive,inactive,inactive,inactive,inactive,,inactive,inactive,inactive,inactive,inactive,inactive,
COC(=O)Cc1ccccc1,inactive,inactive,inactive,inactive,inactive,inactive,inactive,inactive,inactive,,inactive,inactive,inactive,inactive,inactive,inactive,inactive,inactive,inactive,
c1ccc2c(c1)sc1ccccc12,inactive,inactive,inactive,inactive,inactive,inactive,inactive,inactive,inactive,,inactive,inactive,inactive,inactive,inactive,inactive,inactive,inactive,inactive,
N#CC(C#N)=C(C#N)C#N,inactive,inactive,inactive,inactive,inactive,inactive,inactive,,inactive,,inactive,inactive,inactive,inactive,inactive,inactive,inactive,inactive,,
CC(C)(C)NCC(O)c1ccccc1Cl (stereo not given),inactive,inactive,inactive,inactive,inactive,inactive,inactive,,inactive,inactive,inactive,inactive,,inactive,inactive,inactive,inactive,inactive,inactive,
O=C1c2ccccc2C(=O)N1SC(Cl)(Cl)Cl,8.51 µM (active) and 4.33 µM (active),inactive,inactive,60.3 µM (active),inactive,inactive,inactive,inactive,inactive,inactive,inactive,inactive,inactive,inactive,inactive,inactive,,,,4.79 µM (active) and 7.7 µM (active)
FC(F)OC(F)(F)C(F)Cl (stereo not given),inactive,,inactive,inactive,inactive,inactive,inactive,,inactive,,inactive,inactive,inactive,inactive,inactive,inactive,inactive,inactive,inactive,inactive
CCCCNC(=O)OCC#CI,68.6 µM (active),inactive,60.8 µM (active),,inactive,inactive,inactive,inactive,inactive,inactive,inactive,inactive,inactive,inactive,inactive,inactive,,8.59 µM (active) and 27.3 µM (active),,4.31 µM (active) and 6.86 µM (active)
C#C[C@]1(O)CC[C@H]2[C@@H]3CCC4=CC(=O)CCC4=C3C=C[C@@]21CC,inactive,,inactive,inactive,inactive,inactive,inactive,,inactive,,inactive,inactive,inactive,inactive,inactive,inactive,,,,
Cc1cnc(C2=NC(C)(C(C)C)C(=O)N2)c(C(=O)O)c1 (stereo not given),inactive,inactive,inactive,inactive,inactive,inactive,inactive,inactive,inactive,inactive,inactive,inactive,,inactive,inactive,inactive,inactive,inactive,,
Clc1ccc(Cl)c(Cl)c1,inactive,,inactive,inactive,inactive,inactive,inactive,,inactive,inactive,inactive,inactive,,inactive,inactive,inactive,,inactive,,inactive
CCOP(=S)(S)OCC,inactive,inactive,inactive,inactive,inactive,inactive,inactive,inactive,inactive,,inactive,inactive,inactive,inactive,inactive,inactive,inactive,inactive,inactive,
c1ccc2c(c1)-c1cccc3cccc-2c13,inactive,,inactive,inactive,inactive,inactive,inactive,inactive,inactive,inactive,inactive,inactive,inactive,inactive,inactive,inactive,,,,61.7 µM (active) and 61.1 µM (active)
CC(Cl)C(=O)O (stereo not given),inactive,inactive,inactive,inactive,inactive,inactive,inactive,inactive,inactive,,inactive,inactive,inactive,inactive,inactive,inactive,,inactive,,
NC(=S)c1c(Cl)cccc1Cl,inactive,,inactive,,inactive,inactive,inactive,inactive,inactive,inactive,inactive,inactive,inactive,inactive,inactive,inactive,inactive,inactive,inactive,inactive
CC(Cc1ccccc1)NCc1ccccc1Cl (stereo not given),inactive,inactive,inactive,inactive,inactive,inactive,inactive,inactive,inactive,inactive,inactive,inactive,,inactive,inactive,inactive,inactive,inactive,,
CCCCCCCCn1sccc1=O,12.2 µM (active) and 25.5 µM (active),inactive,,54.6 µM (active),inactive,inactive,inactive,inactive,inactive,inactive,inactive,inactive,inactive,inactive,inactive,inactive,inactive,inactive,49.1 µM (active) and 36.3 µM (active),30.7 µM (active) and 64.1 µM (active)
O=C=NC1CCCCC1,inactive,,inactive,inactive,inactive,inactive,inactive,inactive,inactive,inactive,inactive,inactive,inactive,inactive,inactive,inactive,inactive,inactive,inactive,
C=C(C)C(=O)OCCCCOC(=O)C(=C)C,,inactive,inactive,inactive,inactive,inactive,inactive,inactive,inactive,inactive,inactive,inactive,inactive,inactive,inactive,inactive,inactive,inactive,,
O=CC=O,,inactive,inactive,inactive,inactive,inactive,inactive,inactive,inactive,inactive,inactive,inactive,,inactive,inactive,inactive,inactive,inactive,inactive,inactive
CCCCCCCCCCCC[N+](C)(C)CCOc1ccccc1,,inactive,29.8 µM (active) and 21.7 µM (active),29.8 µM (active) and 61.1 µM (active),inactive,inactive,inactive,inactive,inactive,inactive,inactive,inactive,inactive,inactive,inactive,inactive,,inactive and 68.6 µM (active),,26.6 µM (active) and 30.6 µM (active)
CCC1(CCC(C)C)C(=O)NC(=O)NC1=O,,inactive,inactive,inactive,inactive,inactive,inactive,inactive,inactive,inactive,inactive,inactive,inactive,inactive,inactive,inactive,,inactive,,
C=CC(C)(CCC=C(C)C)OC(=O)c1ccccc1N (stereo not given),inactive,,inactive,,inactive,inactive,inactive,,inactive,inactive,inactive,inactive,,inactive,inactive,inactive,inactive,inactive,,
CC[N+]1(CCOC(=O)C(O)(c2ccccc2)c2ccccc2)CCCCC1,,inactive,inactive,inactive,inactive,inactive,inactive,inactive,inactive,inactive,inactive,inactive,,inactive,inactive,inactive,inactive,inactive,,inactive
CC(=O)OC(c1ccccc1)C(Cl)(Cl)Cl (stereo not given),,inactive,inactive,inactive,inactive,inactive,inactive,inactive,inactive,,inactive,inactive,,inactive,inactive,inactive,inactive,inactive,,54.5 µM (active)
CCOP(=S)(OCC)Oc1ccc(S(C)=O)cc1 (stereo not given),,inactive,inactive,inactive,inactive,inactive,inactive,inactive,inactive,,inactive,inactive,inactive,inactive,inactive,inactive,,inactive,,inactive
